Data taken from the supplement of paper PMC9135407.
Values joined by “and” are separate entries in the source; they are usually repeats but may differ in a detail not shown here. Equal entries are not always repeated. Structures can show the parent of a compound that is named as a salt. Hit rate of the full screen: of about 5,800 compounds, about 620 (11%) showed activity. The full list was thinned out, with actives kept by preference. Values without a mark were called inactive.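 Rule for the calls: active = score above a cut-off or among the top three wells of a plate; in these data no inactive exceeds 0.85.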

Tested on: primary human hepatic stellate cells (donor 1)
Test: scaled lipid accumulation score (0 = DMSO-like, 1 = nortriptyline-like); higher = stronger HSC inactivation (lipid re-accumulation), active = hit call of the paper
Details: 48 h
[1] = library stock concentration: 1 mM
[2] = library stock concentration: 10 mM
[3] = library stock concentration: 3.33 mM
[4] = library stock concentration: 2 mM
[5] = library stock concentration: 400 uM
[6] = library stock concentration: 80 uM

CCCCC[C@H](O)/C=C/[C@H]1[C@H](O)CC(=O)[C@@H]1C/C=C\CCCC(=O)NC(CO)CO [Prostaglandin E2 serinol amide]
scaled lipid accumulation score [1]: ≤ 0

CCN[C@@H]1C[C@H](N)[C@@H](O[C@H]2OC(CN)=CC[C@H]2N)[C@H](O)[C@H]1O[C@H]1OC[C@](C)(O)[C@H](NC)[C@H]1O [Netilmicin sulfate]
scaled lipid accumulation score (library stock concentration: 3 mM): ≤ 0

CC1=C(/C=C/C(C)=C\C=C\C(C)=C\C(=O)O)C(C)(C)CCC1 [9-cis Retinoic acid]
scaled lipid accumulation score [1]: ≤ -0.021

NC1C=CC=C(C(=O)O)C1 (configuration not stated) [Gabaculine hydrochloride]
scaled lipid accumulation score [2]: ≤ 0

CCCCC[C@H](O)/C=C/C1=C(CCCCCCC(=O)O)C(=O)CC1 [Prostaglandin B1]
scaled lipid accumulation score [1]: ≤ 0 and ≤ -0.021

O=C(NC[C@H]1CN(c2ccc(N3CCOCC3=O)cc2)C(=O)O1)c1ccc(Cl)s1 [Rivaroxaban]
scaled lipid accumulation score [3]: ≤ 0
scaled lipid accumulation score [2]: ≤ 0

Cc1ccccc1N=Nc1ccc(NC(=O)c2ccnn2C)c(C)c1
scaled lipid accumulation score [2]: ≤ -0.006

Cc1[nH]c(/C=C2\C(=O)Nc3ccccc32)c(C)c1CCC(=O)O [SU-6668 (TSU-68, Orantinib) (2 mM)]
scaled lipid accumulation score [4]: 0.047

CCN(CC)CCNC(=O)c1c(C)[nH]c(/C=C2\C(=O)Nc3ccc(F)cc32)c1C
scaled lipid accumulation score [5]: 0.189
scaled lipid accumulation score [2]: 0.43

CCN(CC)CCNC(=O)c1c(C)[nH]c(/C=C2\C(=O)Nc3ccc(Cl)cc32)c1C
scaled lipid accumulation score [3]: 0.556

Cc1[nH]c(/C=C2\C(=O)Nc3ccccc32)c(C)c1CCC(=O)O [TSU-68 (SU6668, Orantinib)]
scaled lipid accumulation score [3]: ≤ 0
scaled lipid accumulation score [2]: ≤ 0

CCOC(=O)c1c(C)[nH]c(/C=C2\C(=O)Nc3ccccc32)c1C [VEGF Receptor 2 Kinase Inhibitor I]
scaled lipid accumulation score [3]: ≤ 0

CCN(CC)CCNC(=O)c1c(C)[nH]c(/C=C2\C(=O)Nc3ccc(F)cc32)c1C [Sunitinib Malate]
scaled lipid accumulation score [3]: 0.775
scaled lipid accumulation score [2]: 0.432

Cc1[nH]c(/C=C2\C(=O)Nc3ccccc32)c(C)c1CCC(=O)O [SU-6668 (TSU-68, Orantinib) (0.4 mM)]
scaled lipid accumulation score [5]: 0.175

Cc1[nH]c(/C=C2\C(=O)Nc3ccccc32)c(C)c1CCC(=O)O
scaled lipid accumulation score [2]: 0.019

CCN(CC)CCNC(=O)c1c(C)[nH]c(/C=C2\C(=O)Nc3ccc(F)cc32)c1C.O=C(O)C[C@H](O)C(=O)O
scaled lipid accumulation score [4]: 1.66 (active)

CCN(CC)CCNC(=O)c1c(C)[nH]c(/C=C2\C(=O)Nc3ccc(F)cc32)c1C [Sunitinib malate]
scaled lipid accumulation score [6]: ≤ -0.009
scaled lipid accumulation score [5]: ≤ -0.009
scaled lipid accumulation score [2]: ≤ -0.07 and 0.421

CCN(CC)CCNC(=O)c1c(C)[nH]c(/C=C2\C(=O)Nc3ccc(F)cc32)c1C.O=C(O)C[C@H](O)C(=O)O [Sunitinib malate]
scaled lipid accumulation score [4]: 0.997 (active)

Cc1[nH]c(/C=C2\C(=O)Nc3ccccc32)c(C)c1CCC(=O)O [SU-6668 (TSU-68, Orantinib) (10 mM)]
scaled lipid accumulation score [2]: 0.012

CCC=CCC=CCC=CCC=CCCCCCCC(=O)O [.omega.-3 Arachidonic Acid]
scaled lipid accumulation score [1]: ≤ 0

CCN(CC)CCN(Cc1ccc(-c2ccc(C(F)(F)F)cc2)cc1)C(=O)Cn1c(SCc2ccc(F)cc2)nc(=O)c2c1CCC2
scaled lipid accumulation score [3]: 0.746
scaled lipid accumulation score [2]: 0.058

COc1ccc(-c2coc3cc(O)ccc3c2=O)cc1 [Formononetin]
scaled lipid accumulation score [3]: ≤ 0
scaled lipid accumulation score [2]: ≤ 0 and ≤ -0.027

Nc1ccc2cn[nH]c2c1
scaled lipid accumulation score [2]: ≤ 0

CC(C)(CO)[C@@H](O)C(=O)NCCC(=O)NCCSSCCNC(=O)CCNC(=O)[C@H](O)C(C)(C)CO
scaled lipid accumulation score [2]: ≤ 0

COC(=O)C1=C(C)NC(C)=C(C(=O)OCCCN2CCC(c3ccccc3)(c3ccccc3)CC2)[C@H]1c1cccc([N+](=O)[O-])c1 [Niguldipine]
scaled lipid accumulation score (library stock concentration: 7.7 mM): ≤ -0.021

COC(=O)C1=C(C)NC(C)=C(C(=O)OCCCN2CCC(c3ccccc3)(c3ccccc3)CC2)[C@H]1c1cccc([N+](=O)[O-])c1 [(S)-(+)-Niguldipine hydrochloride]
scaled lipid accumulation score [2]: ≤ -0.006

N#Cc1ccc2[nH]cc(CCCCN3CCN(c4ccc5oc(C(N)=O)cc5c4)CC3)c2c1 [Vilazodone HCl]
scaled lipid accumulation score [3]: 0.512

Cl.N#Cc1ccc2[nH]cc(CCCCN3CCN(c4ccc5oc(C(N)=O)cc5c4)CC3)c2c1 [Vilazodone HCl]
scaled lipid accumulation score [2]: 1.1 (active)

Cc1c(C(=O)N(C)C2CCCCC2)sc2nc3ccc(N)cc3n12
scaled lipid accumulation score [2]: 0.01

O=C(Nc1ccc2[nH]nc(-c3ccncc3)c2c1)[C@@H]1CCN(CC(=O)N2CCN(c3ccc(-c4ncccn4)cc3)CC2)C1 [listing 1 of 2 here]
scaled lipid accumulation score [2]: 0.909 (active)

O=C(Nc1ccc2[nH]ncc2c1)C1CCC1 [Rhodblock 6]
scaled lipid accumulation score [2]: 0.092

O=C(Nc1ccc2[nH]nc(-c3ccncc3)c2c1)[C@@H]1CCN(CC(=O)N2CCN(c3ccc(-c4ncccn4)cc3)CC2)C1 [listing 2 of 2 here]
scaled lipid accumulation score [6]: ≤ -0.001
scaled lipid accumulation score [5]: ≤ -0.001
scaled lipid accumulation score [4]: ≤ -0.001

O=C(OC[C@H]1O[C@@H](OC(=O)c2cc(O)c(O)c(OC(=O)c3cc(O)c(O)c(O)c3)c2)[C@H](OC(=O)c2cc(O)c(O)c(OC(=O)c3cc(O)c(O)c(O)c3)c2)[C@@H](OC(=O)c2cc(O)c(O)c(OC(=O)c3cc(O)c(O)c(O)c3)c2)[C@@H]1OC(=O)c1cc(O)c(O)c(OC(=O)c2cc(O)c(O)c(O)c2)c1)c1cc(O)c(O)c(OC(=O)c2cc(O)c(O)c(O)c2)c1 [Tannic acid]
scaled lipid accumulation score [2]: ≤ -0.027

CCc1cc(Cl)c(OC)c(C(=O)NC[C@@H]2CCCN2CC)c1O.Cl [Eticlopride hydrochloride]
scaled lipid accumulation score [2]: 0.978 (active)

CCN1CCC[C@H]1CNC(=O)c1c(O)c(Cl)cc(Cl)c1OC [Raclopride]
scaled lipid accumulation score [2]: ≤ 0 and ≤ -0.006

CCc1cc(Cl)c(OC)c(C(=O)NC[C@@H]2CCCN2CC)c1O
scaled lipid accumulation score [2]: 0.351

CCN1CCC[C@H]1CNC(=O)c1c(O)c(Cl)cc(Cl)c1OC [S(+)-Raclopride L-tartrate]
scaled lipid accumulation score [2]: ≤ 0

CCCCC[C@H](O)/C=C/[C@@H]1[C@@H](C/C=C\CCCC(=O)O)[C@@H](O)C[C@@H]1O [9a,11b-Prostaglandin F2]
scaled lipid accumulation score [1]: ≤ -0.021

CCCCC[C@H](O)/C=C/[C@@H]1[C@@H](C/C=C\CCCC(=O)O)[C@@H](O)C[C@@H]1O [11.beta.-Prostaglandin F2.alpha.]
scaled lipid accumulation score [1]: ≤ 0

CCCCCCCCCCCCCCCCCCCCCCCCCCCCCCO [n-Triacontanol]
scaled lipid accumulation score [1]: 0.026

O=C(O)Cc1ccccc1Nc1c(Cl)cccc1Cl [Diclofenac sodium]
scaled lipid accumulation score: 0.036
scaled lipid accumulation score (library stock concentration: 6.3 mM): 0.003
scaled lipid accumulation score [2]: ≤ -0.07 and ≤ 0

O=C(O)Cc1ccccc1Nc1c(Cl)cccc1Cl [Diclofenac Sodium]
scaled lipid accumulation score [3]: ≤ 0
scaled lipid accumulation score [2]: 0.007

Cl.Cl.Clc1ccccc1CNC[C@H]1CC[C@H](CNCc2ccccc2Cl)CC1
scaled lipid accumulation score [2]: 1.48 (active)

O=C(O)Cc1ccccc1Nc1c(Cl)cccc1Cl [Diclofenac Potassium]
scaled lipid accumulation score [3]: ≤ 0
scaled lipid accumulation score [2]: ≤ 0

COc1ccccc1CNCCCCCCNCCCCCCCCNCCCCCCNCc1ccccc1OC [Methoctramine tetrahydrochloride]
scaled lipid accumulation score [2]: 0.621

O=C(O)Cc1ccccc1Nc1c(Cl)cccc1Cl
scaled lipid accumulation score [2]: ≤ 0

O=C(O)Cc1ccccc1Nc1c(Cl)cccc1Cl [Diclofenac Diethylamine]
scaled lipid accumulation score [3]: ≤ 0
scaled lipid accumulation score [2]: ≤ 0

O=C(O)Cc1ccccc1Nc1c(Cl)cccc1Cl [Diclofenac (sodium salt)]
scaled lipid accumulation score [1]: ≤ 0

Cc1ncc(CSSCc2cnc(C)c(O)c2CO)c(CO)c1O
scaled lipid accumulation score [2]: ≤ 0

O=C1c2c(O)cc(CO)cc2C(OC2OC(CO)C(O)C(O)C2O)c2cccc(OC3OC(CO)C(O)C(O)C3O)c21 (configuration not stated) [CASANTHRANOL [cascaroside A shown]]
scaled lipid accumulation score [2]: ≤ 0

CCCCCCCCCCCSCC(=O)O [3-Thiatetradecanoic Acid]
scaled lipid accumulation score [1]: 0.006

Cn1cc(-c2[nH]c3cc(NC(=O)[C@H](N)C4CCCCC4)cc4c3c2C=NNC4=O)cn1
scaled lipid accumulation score [3]: ≤ 0
scaled lipid accumulation score [2]: 0.077

CN1c2cc3c(cc2N=C(c2ccc(C(=O)O)cc2)c2ccccc21)C(C)(C)CCC3(C)C
scaled lipid accumulation score [2]: 0.08

CNCCCC12CCC(c3ccccc31)c1ccccc12 [Maprotiline HCl]
scaled lipid accumulation score [3]: 0.678

CNCCC[C@]12CC[C@H](c3ccccc31)c1ccccc12 [Maprotiline HCl]
scaled lipid accumulation score (library stock concentration: 7.2 mM): 1.22 (active)

CNCCCC12CCC(c3ccccc31)c1ccccc12 [Maprotilline HCl]
scaled lipid accumulation score [2]: 1.35 (active)

C=CCN1CCc2c(cc(O)c(O)c2Cl)C(c2ccccc2)C1 (configuration not stated)
scaled lipid accumulation score [2]: 0.02

NCCNC(=O)c1ccc(Cl)cn1 [Lazabemide hydrochloride]
scaled lipid accumulation score [2]: ≤ -0.001

CCCCNC(=O)[C@@H]1Cc2ccccc2N1C(=O)[C@@H](N)CC [Butabindide oxalate]
scaled lipid accumulation score [2]: 0.016

CCCCCCCCCCCC=CC(C)(C)C=CCCCC(=O)O [7,7-Dimethyleicosadienoic acid]
scaled lipid accumulation score [1]: ≤ -0.02

CN1CCN(C2=Nc3cc(Cl)ccc3Nc3ccccc32)CC1 [Clozapine] [listing 1 of 2 here]
scaled lipid accumulation score [2]: 0.977 (active)

CN1CCN(C2=Nc3cc(Cl)ccc3Nc3ccccc32)CC1 [Clozapine] [listing 2 of 2 here]
scaled lipid accumulation score: 1 (active)

Clc1ccc2c(c1)N=C(N1CCNCC1)c1ccccc1N2 [N-Desmethylclozapine] [listing 1 of 2 here]
scaled lipid accumulation score [2]: 0.941 (active)

Clc1ccc2c(c1)N=C(N1CCNCC1)c1ccccc1N2 [N-Desmethylclozapine] [listing 2 of 2 here]
scaled lipid accumulation score [2]: 0.668

CN1CCN(C2=Nc3cc(F)ccc3Cc3ccccc32)CC1 [Fluperlapine]
scaled lipid accumulation score [2]: 0.448

CN1CCN(C2=Nc3cc(Cl)ccc3Nc3ccccc32)CC1
scaled lipid accumulation score [2]: 0.854 (active)
